Results: PubChem BioAssay (NCATS)
Inconclusive results are not listed. Entries that show only a call come without a potency. Active and inactive are the calls of the source. Calls follow the shape of the full dose curve.

Assay: Cytotoxicity counterscreen for inhibitors of SARS-CoV-2 cell entry (AID 1645845); also: nearly all actives have a fitted effect of over 50% in size
Settings: cell viability (SARS-CoV-2 entry assay cells); series mostly up to 57.1 µM
Description: Assay Provider: Wei Zheng, Ph.D.
National Center for Advancing Translational Sciences, National Institute of Health, Rockville, MD.
SARS-CoV-2 spike protein, within the viral envelope, mediates viral attachment and infection of host cells. The SARS-CoV-2 spike protein specifically binds to the host receptor ACE2 (Angiotensin-converting enzyme 2). This interaction promotes endocytosis of the viral particle, additional events lead to viral-host cell membrane fusion and release of the viral contents, allowing viral replication.
While SARS-CoV-2 requires BSL-3 facilities for live virus work, pseudo-typed partices (PP) that incorporate SARS-CoV-2 spike proteins without replication elements could facilitate studies on viral entry mechanisms in a BSL-2 setting. This PP cell entry assay could also enable screening of small molecule compound libraries in BSL-2 setting to identify inhibitors of SARS-CoV-2 cell entry. To eliminate false positive compounds, ATP content cytotoxicity assay was screened in the same cell line.
SEQUENCE No. (e.g., 1, 2, 3, etc.); […] (e.g., Cells, Incubation, Reagent, etc.); VALUE and DESCRIPTION.
1. Cells. Seed 1500 HEK293-ACE2 cells (Expi293F with stable expression of human ACE2) in 2 uL/well media (DMEM, 10% FBS, 1x L-glutamine, 1x Pen/Strep, 1 ug/ml puromycin) in white 1536-well assay plates (Greiner #782073).
2. Incubation. Incubate at 37 C with 5% CO2 overnight (~16 h).
3. Compounds. Dispense 23 nL/well compounds in DMSO via pin transfer.
4. Incubation. Incubate for 1 h at 37C 5% CO2.
5. Reagent. Dispense 2 uL/well of media (DMEM, 10% FBS, 1x L-glutamine, 1x Pen/Strep, 1 ug/ml puromycin).
6. Incubation. Incubate at for 48h at 37C 5% CO2
7. Reagent. Dispense 4 uL/well of ATPLite 1step luminescence assay reagent (PerkinElmer #6016739).
8. Incubation. Incubate for 15 min at room temperature.
9. Detection. Read luminescence signal (Viewlux plate reader, PerkinElmer). Data was normalized with wells containing cells as 100%, and wells without cells (media only control) as 0%.
Potency is read from the fitted curve at half-maximal effect.

**Q.** For `COc1cc(OC)cc(N(CCNC(C)C)c2ccc3ncc(-c4cnn(C)c4)nc3c2)c1`, which Potency is on record?
**A.** inactive

**Q.** For `CCN1C[C@@]2(COC)C3[C@@H](OC)C4[C@@H]1[C@@]3(C1C[C@]3(O)[C@H](OC(=O)c5ccccc5)C1[C@]4(OC(C)=O)[C@@H](O)[C@@H]3OC)[C@@H](OC)C[C@H]2O` (stereo not given in full), which Potency is on record?
**A.** inactive

**Q.** For `Cn1c(CCCCCCC(=O)NO)nc2cc(N(CCCl)CCCl)ccc21`, which Potency is on record?
**A.** inactive

**Q.** With `CCCCCCCCC=CCCCCCCCC(=O)NCCOC(=O)CC(C(=O)O)S(=O)(=O)O` (stereo not given) as the compound, how does the Potency read?
**A.** inactive

**Q.** For `CN(C)CC(=O)O`, which Potency is on record?
**A.** inactive

**Q.** For `N#Cc1ccnc(N2C(=O)CC[C@H]2C(=O)N(c2cncc(F)c2)[C@H](C(=O)NC2CC(F)(F)C2)c2ccccc2Cl)c1`, which Potency is on record?
**A.** inactive

**Q.** With `CC(C)[C@@H](C)/C=C/[C@@H](C)[C@H]1CC[C@H]2/C(=C/C=C3\C[C@@H](O)CC[C@@H]3C)CCC[C@]12C` as the compound, how does the Potency read?
**A.** inactive

**Q.** For `COC(=S)NCCn1c([N+](=O)[O-])cnc1C`, which Potency is on record?
**A.** inactive

**Q.** Which Potency does the source give for `CC[C@H](CC[C@@H](C)[C@H]1CC[C@H]2[C@@H]3CC=C4C[C@@H](O)CC[C@]4(C)[C@H]3CC[C@]12C)C(C)C` here?
**A.** inactive

**Q.** With `CN1CCC(c2c(O)cc(O)c3c(=O)cc(-c4ccccc4Cl)oc23)C1CO` (stereo not given) as the compound, how does the Potency read?
**A.** inactive

**Q.** With `OC[C@@H](O)C(O)[C@H](O)CO` as the compound, how does the Potency read?
**A.** inactive

**Q.** Which Potency does the source give for `Nc1nc(Cl)nc2c1ncn2C1CC(O)C(CO)O1` (stereo not given) here?
**A.** inactive

**Q.** With `CN(C)C1CCN(C(=O)c2ccc(NC(=O)Nc3ccc(-c4nc(N5CCOCC5)nc(N5CCOCC5)n4)cc3)cc2)CC1` as the compound, how does the Potency read?
**A.** 1120 nM (active)

**Q.** With `CC1(C(=O)O)CCC2(C)CCC3(C)C(=CC(=O)C4C5(C)CCC(OC6OC(C(=O)O)C(O)C(O)C6OC6OC(C(=O)O)C(O)C(O)C6O)C(C)(C)C5CCC43C)C2C1` (stereo not given) as the compound, how does the Potency read?
**A.** inactive

**Q.** For `O=C(O)[C@H]1OC(O)[C@H](O)[C@@H](O)[C@@H]1O` (stereo not given in full), which Potency is on record?
**A.** inactive

**Q.** With `N[C@@H]1CN(c2c(F)cc3c(=O)c(C(=O)O)cn([C@@H]4C[C@@H]4F)c3c2Cl)CC12CC2` as the compound, how does the Potency read?
**A.** inactive

**Q.** With `CC(C)=CCC/C(C)=C/CC/C(C)=C/CSc1ccccc1C(=O)O` as the compound, how does the Potency read?
**A.** inactive

**Q.** With `C[C@@H]1CC(=O)Nc2cccc(-c3cnn(C(C)(C)C)c3)c2N1` as the compound, how does the Potency read?
**A.** inactive

**Q.** With `CC#CCC(C)[C@H](O)/C=C/[C@@H]1[C@H]2C/C(=C/CCCC(=O)O)C[C@H]2C[C@H]1O` (stereo not given in full) as the compound, how does the Potency read?
**A.** inactive

**Q.** Which Potency does the source give for `CS(=O)(=O)OCC(O)C(O)COS(C)(=O)=O` (stereo not given) here?
**A.** inactive

**Q.** Which Potency does the source give for `CN[C@H]1C[C@@H](N)[C@H](O)[C@@H](O[C@@H]2O[C@H](CO)[C@H](O)[C@@H]3OC4(O[C@H]23)O[C@H]([C@@H](N)CO)[C@H](O)[C@H](O)[C@H]4O)[C@@H]1O` (stereo not given in full) here?
**A.** inactive

**Q.** For `COc1ccc(-n2c(SCCCN3C(=O)c4cccc5cccc(c45)C3=O)nnc2-c2ccncc2)cc1`, which Potency is on record?
**A.** inactive

**Q.** With `O=C(O)c1ccccc1C(c1ccc(O)cc1)c1ccc(O)cc1` as the compound, how does the Potency read?
**A.** inactive

**Q.** For `O=C(O[C@H]1C[N+]2(CCCOc3ccccc3)CCC1CC2)C(O)(c1cccs1)c1cccs1`, which Potency is on record?
**A.** inactive

**Q.** Which Potency does the source give for `NC(=O)[C@H]1O[C@@H](O)[C@H](O)[C@@H](O)[C@@H]1O` here?
**A.** inactive

**Q.** Which Potency does the source give for `CCC[C@H](NC(=O)[C@@H]1[C@H]2CCC[C@H]2CN1C(=O)[C@@H](NC(=O)[C@@H](NC(=O)c1cnccn1)C1CCCCC1)C(C)(C)C)C(=O)C(=O)NC1CC1` here?
**A.** inactive

**Q.** Which Potency does the source give for `CC[N+](C)(C)Cc1ccccc1Br` here?
**A.** inactive

**Q.** Which Potency does the source give for `CCN(CC)CCS(=O)(=O)[C@@H]1CCN2C(=O)c3coc(n3)CC(=O)C[C@H](O)/C=C(C)/C=C/CNC(=O)/C=C/[C@@H](C)[C@@H](C(C)C)OC(=O)[C@@H]12` here?
**A.** inactive

**Q.** Which Potency does the source give for `COc1ccc(C[C@H](C)NC[C@@H](O)c2ccc(O)c(NC=O)c2)cc1` here?
**A.** inactive

**Q.** For `CCN(CC)C(=O)Cc1csc(NS(=O)(=O)c2cccc(Cl)c2C)n1`, which Potency is on record?
**A.** inactive

**Q.** Which Potency does the source give for `CSC[C@H]1CN(Cc2c[nH]c3c(N)ncnc23)C[C@@H]1O` here?
**A.** inactive

**Q.** With `COc1ccc(Cl)cc1-c1cc(=O)[nH]c(=S)n1CC(N)=O` as the compound, how does the Potency read?
**A.** inactive

**Q.** Which Potency does the source give for `CC(COc1ccc(Oc2ccccc2)cc1)Oc1ccccn1` (stereo not given) here?
**A.** inactive

**Q.** With `CN1CCN(c2ccc(-c3cccc(CN4CCOCC4)c3)cc2NC(=O)c2c[nH]c(=O)cc2C(F)(F)F)CC1` as the compound, how does the Potency read?
**A.** inactive

**Q.** With `NC(N)=NCCC[C@@H](N)C(=O)N[C@@H](CCCN=C(N)N)C(=O)N1CCC[C@H]1C(=O)N1C[C@H](O)C[C@H]1C(=O)NCC(=O)N[C@@H](Cc1cccs1)C(=O)N[C@@H](CO)C(=O)N1Cc2ccccc2C[C@@H]1C(=O)N1[C@H](C(=O)N[C@@H](CCCN=C(N)N)C(=O)O)C[C@@H]2CCCC[C@@H]21` as the compound, how does the Potency read?
**A.** inactive

**Q.** With `CC(C)(C)CC(C)(C)c1cc(Cc2cc(C(C)(C)CC(C)(C)C)cc(-n3nc4ccccc4n3)c2O)c(O)c(-n2nc3ccccc3n2)c1` as the compound, how does the outcome read?
**A.** inactive [at 5.25 µM]

**Q.** With `C=C/C=C/CC1=C(C)[C@H](OC(=O)[C@H]2[C@H](/C=C(\C)C(=O)OC)C2(C)C)CC1=O` as the compound, how does the Potency read?
**A.** inactive

**Q.** For `CO[C@H]1C[C@@H]2CC[C@@H](C)[C@@](O)(O2)C(=O)C(=O)N2CCCC[C@H]2C(=O)O[C@H]([C@H](C)C[C@@H]2CC[C@@H](OP(C)(C)=O)[C@H](OC)C2)CC(=O)[C@H](C)/C=C(\C)[C@@H](O)[C@@H](OC)C(=O)[C@H](C)C[C@H](C)/C=C/C=C/C=C/1C`, which Potency is on record?
**A.** inactive

**Q.** For `O[C@@H]1[C@@H](O)[C@@H](O)OC[C@@H]1O`, which Potency is on record?
**A.** inactive

**Q.** Which Potency does the source give for `O=C(Nc1cccc(C(F)(F)F)c1)c1cccc2cc(Oc3cc(CO)ncn3)ccc12` here?
**A.** inactive
